Potency data for 13 compounds are collected here from PubChem BioAssay AID720525 (National Center for Advancing Translational Sciences (NCATS), 2013).

Records with an inconclusive call do not appear. Entries that show only a call come without a potency. The source made the active and inactive calls. The call rests on the fitted dose curve; in most records, active means well fitted activation curve with a large enough effect; inconclusive means small, poorly fitted or top-dose-only effect; inactive means no such curve, though single readings can be large or run the other way.

The nature of the experiment: qHTS Assay for NPC1 Promoter Activators: Hit Validation Using Firefly Luciferase Read-Out for Rab9. The settings on record: Huh7 Rab9 promoter firefly luciferase reporter, 24 h; series mostly up to 46.1 µM. The source says:
Niemann Pick Type C (NPC) is a rare neurodegenerative lipidosis that is characterized by lipid storage in the endosomal/lysosomal system. Treatment modalities for this devastating disease are currently non-existent due to the severe obstacles associated with accessing the central nervous system with proteins or genes. The majority of mutations causing NPC disease are missense mutations that are distributed throughout the length of the NPC1 protein, with the most prevalent being the I1061T allele. Although NPC1 mutant proteins may be functional, they are typically trapped in the ER due to misfolding. […] We have developed and optimized a cell based renilla luciferase reporter assay in 1536 well format for the identification of up-regulators of the mutant Rab9 promoter. This assay presents data on the validation of hits from the primary screen, which used a firefly luciferase read-out. NIH Chemical Genomics Center [NCGC] NIH Molecular Libraries Probe Production centers Network [MLPCN] MLPCN Grant: MH089375 Assay Submitter (PI): Yiannis A. Ioannou
Huh7 cells stably expressing NPC promoter-luciferase will be seeded at 1,500 cells/well in 5 uL in 1,536-well white opaque plates with 23 nL/well of compound in DMSO solution. The assay plates will be incubated at 37 deg C for 24 hours, after which 3 uL/well BriteLite plus luciferase detection reagent mixture (Perkin Elmer) will be added. Luminescence signal will be measured in a ViewLux plate reader (Perkin Elmer) after a 10 minute incubation at the room temperature.
In the case of `N#CC/C(N)=N/NC(=O)CCCNc1ncc(C(F)(F)F)cc1Cl`, the Potency was 19900 nM (active).
Take `Cc1ccc(NC(=O)NC(=O)c2ccccc2)cc1F`: the Potency was 445 nM (active).
Consider `CC(C)CC(=O)N1CCN(c2ccc(NC(=O)c3ccco3)cc2)CC1`, for which the Potency entry is “inactive”.
On to `COc1ccc([N+](=O)[O-])cc1COc1ccc2c(-c3ccccc3)cc(=O)oc2c1`, for which the Potency result is “inactive”.
In the case of `O=C(NC(=S)Nc1ccc(CN2CCCCC2)cc1)c1cc2ccccc2o1`, the Potency result was “inactive”.
Under `Cc1ccc(NC(=O)COC(=O)C2C3CC4OC(=O)C2C4C3)cc1Cl` (stereo not drawn) stands “inactive”.
As to `CC1CCCN(S(=O)(=O)c2ccc(C(=O)Nc3nnc(-c4ccncc4)o3)cc2)C1` (stereo not drawn), the Potency result was “inactive”.
To `COc1ccc(-c2csc(N(CCCN(C)C)C(=O)c3ccccc3C)n2)cc1` belongs “inactive”; to `O=C(CSc1nnc(-c2ccccc2)o1)Nc1ccccc1F`, 112 nM (active); to `CCOC(=O)c1ccc(NC(=O)Oc2cc(C)c(Cl)cc2C(C)C)cc1`, “inactive”.
To `CCc1cc2c(N=Nc3c(O)[nH]c4ccccc34)ncnc2s1` belongs “inactive”.
To `Cc1cccc(N2CCN(C(=S)c3ccccc3)CC2)c1` belongs “inactive”; to `O=C(CSc1nccn1Cc1ccco1)Nc1ccccc1F`, “inactive”.
